Results on 27 compounds are retold here after PubChem BioAssay AID588342 (National Center for Advancing Translational Sciences (NCATS), 2011).

SMILES strings stand for the structures. Hit rate of the full screen: of about 360,000 compounds, about 25,000 (6.9%) were called active. A call without a number means that no potency is given here. Inconclusive results (about 9%) are left out. Calls come from the whole dose curve; as a rule, active = well fitted inhibition curve with a large enough effect; inconclusive = small, poorly fitted or top-dose-only effect; inactive = flat fitted curve, though single readings scatter. Many of the other results were omitted from the sample, so actives are more common in it than they were.
Potency is the fitted concentration of half-maximal effect.

Sequence of Luciferin 4-monooxygenase (Photinus pyralis) (P08659 whole entry, looked up): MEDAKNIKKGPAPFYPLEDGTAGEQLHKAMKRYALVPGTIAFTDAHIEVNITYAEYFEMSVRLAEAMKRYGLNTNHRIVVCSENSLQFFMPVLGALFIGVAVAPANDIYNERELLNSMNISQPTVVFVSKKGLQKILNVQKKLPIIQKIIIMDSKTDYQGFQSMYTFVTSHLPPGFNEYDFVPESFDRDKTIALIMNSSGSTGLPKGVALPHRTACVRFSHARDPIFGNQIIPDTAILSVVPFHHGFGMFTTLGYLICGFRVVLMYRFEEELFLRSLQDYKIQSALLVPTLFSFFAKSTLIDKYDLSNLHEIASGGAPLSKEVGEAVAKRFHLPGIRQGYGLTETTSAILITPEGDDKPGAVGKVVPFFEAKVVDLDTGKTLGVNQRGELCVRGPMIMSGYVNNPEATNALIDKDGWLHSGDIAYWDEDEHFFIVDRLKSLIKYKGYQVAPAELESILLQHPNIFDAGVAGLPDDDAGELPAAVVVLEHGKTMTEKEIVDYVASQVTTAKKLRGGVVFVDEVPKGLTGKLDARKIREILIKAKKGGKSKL

The target of the assay is Luciferin 4-monooxygenase (Photinus pyralis) (UniProt P08659). The assay can be described thus: qHTS profiling assay for firefly luciferase inhibitor/activator using purifed enzyme and Km concentrations of substrates (counterscreen for miR-21 project). Note: nearly all actives have a fitted effect of over 55% in size. Conditions: purified FLuc, luminescence inhibition; series mostly up to 57.5 µM. The procedure, abridged:
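Biochemical qHTS of compounds, final roughly 60 µM downward over six points, against 10 nM purified firefly luciferase using Km concentrations of substrates (10 uM D-luciferin, 10 uM ATP) in Tris acetate pH 7.5 buffer; luminescence output.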
On the technique in general: In qHTS, concentration-response curves come from the screen itself.
Turning to `CCOc1ccc2nc(N(CCN(C)C)C(=O)c3ccc4ccccc4c3)sc2c1`, the Potency result was “inactive”.
Next, `Cc1cc(C)cc(NC(=O)CCS(=O)(=O)c2cc3c4c(c2)CCN4C(=O)CC3)c1`: “inactive”; `Cc1cc(C)cc(N(CC(=O)NC2CCCC2)C(=O)CCC(=O)Nc2cc(C)on2)c1`: “inactive”; `C=CCn1cc(Cl)cc(C(=O)Nc2ccccc2)c1=O`: 16.9 µM (active).
The same measure for `CN(Cc1cnccn1)C(=O)c1cc(COc2cccc(C(F)(F)F)c2)on1`: “inactive”; for `CCCCC(=O)Nc1ccc2c(c1)OCCO2`: 21.3 µM (active); for `O=C(Nc1ccc2c(c1)CCC2)c1cccc(S(=O)(=O)Nc2ccccc2Cl)c1`: 21.3 µM (active).
Next, `O=C(CN1c2ccccc2S(=O)(=O)c2ccccc21)Nc1cccc(C(F)(F)F)c1`: “inactive”.
Consider `O=C(NCC(c1cccs1)N1CCOCC1)c1cc(-c2ccccn2)nc2ccccc12` (configuration not stated), for which the Potency entry is “inactive”.
Consider `COc1ccc(C(=O)Nc2ccnn2C2CCN(Cc3ccncc3)CC2)cc1`, for which the Potency result was “inactive”.
Take `CS(=O)(=O)Nc1cccc(C2=NN(S(=O)(=O)c3ccccc3)C(c3cccs3)C2)c1` (configuration not stated): the Potency result was “inactive”.
Next, `COc1ccc(/C=C/C(=O)Nc2ccc(C)cc2)cc1S(=O)(=O)N1CCOCC1`: “inactive”; `Cc1ccc(NC(=O)C2CCN(S(=O)(=O)c3cc(-c4noc(C)n4)ccc3C)CC2)c(C)c1`: “inactive”.
Next, `Cc1ccc(Nc2nnc(SC(C)C(=O)NC3CC3)s2)cc1` (configuration not stated): “inactive”; `O=C(c1cnn2ccccc12)N1CCc2ccccc21`: 6.75 µM (active).
In the case of `CCCS(=O)(=O)N1CCC(n2c(C(F)(F)F)nc3cccnc32)CC1`, the Potency entry was “inactive”.
`Cc1sc2ncn(CC(=O)N3CCN(c4ccc(F)cc4)CC3)c(=O)c2c1S(=O)(=O)N1CCN(c2ncccn2)CC1`: the Potency entry is “inactive”.
Take `O=S(=O)(Nc1cccc(-n2cnnn2)c1)c1cnc(Cl)c(Cl)c1`: the Potency result was “inactive”.
Next, `CCOC(=O)CSc1nnc(-c2ccc([N+](=O)[O-])cc2)o1`: “inactive”; `C=CCNC(=S)NNC(=O)COc1c(Cl)cc(Cl)cc1Cl`: “inactive”.
In the case of `CSCCNCc1cn(-c2ccc(F)cc2F)nc1-c1ccccc1C`, the Potency result is “inactive”.
The same measure for `CN(Cc1ccccc1)CC(O)COc1ccc(CNCc2cc3ccccc3s2)cc1` (configuration not stated): “inactive”; for `COc1ccc2oc(=O)c(C(=O)N3CCCc4ccccc43)cc2c1`: “inactive”.
The same measure for `COc1ccccc1NC(=O)c1cc(C2CC2)nc2c1c(C)nn2-c1ccc(C)cc1`: “inactive”.
On to `O=C(NCCCn1ccnc1)c1cc2c(s1)CCCC2`, for which the Potency entry was “inactive”.
Next, `CCOc1ccccc1CNC(=O)c1cnc2c(-c3ccc(OCC)c(OCC)c3)c(C)nn2c1C`: “inactive”.
The same measure for `COc1cc(OC)c(C2C=C(C(=O)O)Nc3ncnn32)cc1OC` (configuration not stated): “inactive”.
